Measured potencies and affinities stand elsewhere. Calls of active or inactive are those of the source.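 Rule for the calls: active = fitted half-maximal dose no more than twice the top valid tested dose, for compounds that lower signal; inconclusive = fit invalid, or curve flat with activity between -70 and -30; inactive = potency past limit, curve flat within ±30, or signal increasing.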
Target: NAD-dependent protein deacylase sirtuin-5, mitochondrial (Homo sapiens) (UniProt Q9NXA8)
Test: blockers of sirtuin-5 peptide desuccinylation – biochemical, fluorescence imaging, cherry-pick, set 6, dose response (AID 720597);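 note: lower AMC signal can also come from blocking the trypsin step; 0% = median of neutral control wells and -100% = median of positive control wells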
Conditions: Purified SirT5, succinyl-peptide-AMC/trypsin fluorescence; series mostly up to 15 µM; activity change, negative = inhibition: at the top concentration

Sequence of NAD-dependent protein deacylase sirtuin-5, mitochondrial (Homo sapiens) (Q9NXA8 whole entry, looked up): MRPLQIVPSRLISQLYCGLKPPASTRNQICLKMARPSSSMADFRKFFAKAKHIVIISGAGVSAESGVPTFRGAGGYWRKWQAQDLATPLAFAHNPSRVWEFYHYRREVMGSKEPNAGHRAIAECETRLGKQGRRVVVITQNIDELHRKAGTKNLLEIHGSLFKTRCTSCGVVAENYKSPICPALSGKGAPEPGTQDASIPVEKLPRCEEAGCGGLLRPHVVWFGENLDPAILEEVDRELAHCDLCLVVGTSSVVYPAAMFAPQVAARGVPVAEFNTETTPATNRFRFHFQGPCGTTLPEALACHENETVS

Activity change, negative = inhibition, inactive:
O=C(C1CCC1)N1CC[C@H]2[C@H](CO)Nc3ccc(C#Cc4cccc(F)c4)cc3[C@H]21 -12.4%, CC(C)CC#Cc1ccc2c(c1)O[C@@H](CN(C)Cc1ccccc1F)[C@H](C)CN([C@H](C)CO)S2(=O)=O -18.7%, C[C@@H]1CCCCO[C@@H](CN(C)C(=O)CCCN(C)C)[C@@H](C)CN([C@H](C)CO)C(=O)c2cc(NS(=O)(=O)c3ccccc3)ccc2O1 -10.3% [at 16 µM], C[C@H](CO)N1C[C@H](C)[C@H](CN(C)S(=O)(=O)c2ccccc2F)Oc2cc(C#Cc3cccc(F)c3)ccc2S1(=O)=O 4.83%, O=S(=O)(c1ccccc1)N1CCCCN2[C@H](C1)[C@H](c1ccc(C#CC3CCCC3)cc1)[C@@H]2CO -17.2%, CC(C)NC(=O)Nc1ccc2c(c1)C(=O)N([C@H](C)CO)C[C@H](C)[C@H](CN(C)Cc1ccc(-c3ccccc3)cc1)O2 5.22%, C[C@@H]1CN([C@@H](C)CO)C(=O)c2cc(-c3cccc(F)c3)cnc2O[C@H]1CN(C)C -3.87%, C[C@H](CO)N1C[C@H](C)[C@@H](CN(C)Cc2ccc(C(=O)O)cc2)Oc2ccc(NS(=O)(=O)c3ccc(Cl)cc3)cc2C1=O 5.79%, COc1ccc(NC(=O)N(C)C[C@@H]2Oc3ccc(NS(=O)(=O)c4ccc(F)cc4)cc3C(=O)N([C@H](C)CO)C[C@@H]2C)cc1 15%, O=C(N[C@H]1C=C[C@H](CC(=O)N2CCOCC2)O[C@H]1CO)c1ccccn1 7.46%, C[C@H]1CN([C@@H](C)CO)C(=O)c2cc(NC(=O)CCN3CCOCC3)ccc2O[C@H]1CN(C)C(=O)Nc1ccc2c(c1)OCO2 4.04%
